# Calls of active or inactive are those of the source. Rule for the calls: active = hit-call score of the fitted dose curve at least 0.9, where 1 is the maximum; inactive = score below 0.9.
# Test: ATG_PPRE_CIS: Attagene CIS-FACTORIAL HepG2 Assay for human Peroxisome Proliferator-activated Response Element (PPRE) (AID 2282958)
# Conditions: HepG2 PPRE cis-element reporter, Attagene transcription factor profiling; actives raise or lower the signal
# Protocol: ATG_CIS is a cell-based, multiplexed-readout assay that uses HepG2, a human liver cell line, with measurements taken at 24 hours after chemical dosing in a 24-well plate.ATG_PPRE_CIS is one of 52 assay component(s) measured or calculated from the ATG_CIS assay. It is designed to make measurements of mRNA induction, a form of inducible reporter, as detected with fluorescence intensity signals by Reverse transcription polymerase chain reaction (RT-PCR) and Capillary electrophoresis technology.Data from the assay component ATG_PPRE_CIS was analyzed into 1 assay endpoint. This assay endpoint, ATG_PPRE_CIS, was analyzed with bidirectional fitting relative to DMSO as the negative control and baseline of activity. Using a type of inducible reporter, measures of mRNA for gain or loss-of-signal activity can be used to understand the reporter gene at the transcription factor-level as they relate to the gene PPARA and PPARD and PPARG. Furthermore, this assay endpoint can be referred to as a primary readout, because this assay has produced multiple assay endpoints where this one serves a reporter gene function. To generalize the intended target to other relatable targets, this assay endpoint is annotated to the nuclear receptor intended target family, where the subfamily is non-steroidal.
# Human liver HepG2 cells are transiently transfected with multiple reporter transcription units (MRTUs) in 6-well plates using FuGene 6 reagent (Roche; 3 ml FuGene/1 mg DNA). The MRTU constructs are regulated by a cis-regulating element (promoter). […] A major difference between the CIS and TRANS system is that in CIS activities of endogenous TFs are measured, whereas the TRANS assay evaluates changes in activities of exogenous, chimeric NR-Gal4 proteins. […] At the end of 24 hour incubation, total RNA was isolated using TriZol reagent (Invitrogen). The isolated RNA is then reverse-transcribed using oligo(dT) primer and Mo-MLV reverse transcriptase (Invitrogen) with DNAse I (Ambion) treatment for 30 min. The one-tenth of the produced cDNA was amplified by PCR using Taq DNA polymerase (Invitrogen) and two reporter sequence-specific primers. The PCR products were fluorescently labeled by primer extension with 6-arboxyfluorescein (6-FAM) 5'-labeled reporter sequence-specific primer (2 min at 95 C, 20 s at 68 C and 10 min at 72 C) and these products were digested with 5U of HpaI (New England Biolabs) for 2h at 37 C. The fragments were purified using Qiaquick PCR columns (Qiagen), analyzed on an ABI 3130xL genetic analyzer (Applied Biosystems) with peak positions identified by using a set of X-rhodamine (ROX)-labeled MapMarker1000 molecular weight standards (BioVentures). The raw capillary electrophoresis data was processed using Attagraph software (Attagene).
SMILES,outcome,AC50
[CH3][Sn]([CH3])([Cl])[Cl],inactive,
Cc1ncc(C[n+]2csc(CCO)c2C)c(N)n1,inactive,
CC(C)C#N,inactive,
CN(C)N,inactive,
CCCCOP(=O)(O)OCCCC,inactive,
N#Cc1cc(I)c(O)c(I)c1,,29.1 µM (active)
C=C(Cl)CCl,inactive,
c1ccc(P(c2ccccc2)c2ccccc2)cc1,inactive,
O=[N+]([O-])c1cc(C(F)(F)F)c(Cl)c([N+](=O)[O-])c1Cl,inactive,
ClCC(Cl)Cl,inactive,
CN(C)CCC#N,inactive,
O=CNC(N1CCN(C(NC=O)C(Cl)(Cl)Cl)CC1)C(Cl)(Cl)Cl (stereo not given),inactive,
O=C(NC(=O)c1c(F)cccc1F)Nc1ccc(Oc2ccc(C(F)(F)F)cc2Cl)cc1F,inactive,
CCOC(=O)NC(=S)Nc1ccccc1NC(=S)NC(=O)OCC,inactive,
ClC1=C(Cl)[C@]2(Cl)[C@@H]3[C@@H](Cl)[C@H](Cl)C[C@@H]3[C@@]1(Cl)C2(Cl)Cl,inactive,
CCCCNP(N)(N)=S,inactive,
CCCCCCCCCCCC#N,inactive,
Cc1cc(C)c(C2=C(OC(=O)CC(C)(C)C)C3(CCCC3)OC2=O)c(C)c1,inactive,
CNC(=O)Oc1cc(C)c(SC)c(C)c1,,36.4 µM (active)
CN(N=O)c1ccccc1,inactive,

SMILES,outcome,AC50
O=C1C(Cl)=C(Cl)C(=O)C(Cl)=C1Cl,inactive,
CC(C)[C@@H](C(=O)O[C@@H](C#N)c1cccc(Oc2ccccc2)c1)c1ccc(Cl)cc1,inactive,
C=CC(=O)OCC(CC)CCCC (stereo not given),inactive,
C=COCCCl,inactive,
CC(C)(Cl)Cl,inactive,
COc1ccc(CO)cc1,inactive,
C[N+](C)(C)CC(=O)O,inactive,
Clc1ccc(-c2ccccc2)cc1,inactive,
CCc1cc(C)cc(CC)c1-c1c(OC(=O)C(C)(C)C)n2n(c1=O)CCOCC2,inactive,
O=[N+]([O-])c1cc([N+](=O)[O-])c2ccccc2c1,inactive,
Cc1ccc(N(SC(F)(Cl)Cl)S(=O)(=O)N(C)C)cc1,,11.1 µM (active)
O=S(=O)(O)OOS(=O)(=O)O,inactive,
CC[N+](=O)[O-],inactive,
O=c1[nH]c(Cl)c(Cl)cc1Cl,,15.8 µM (active)
O=c1c2ccccc2c(=O)c2c1cc(Cl)c1[nH]c3c([nH]c12)c(Cl)cc1c(=O)c2ccccc2c(=O)c13,inactive,
CC(=O)c1cc2c(cc1C)C(C)(C)C(C)CC2(C)C (stereo not given),inactive,
CC(C)c1ccc(O)cc1,inactive,
CC(C)(C)C(=O)CCl,inactive,
CCOP(=O)(OCC)Oc1ccc([N+](=O)[O-])cc1,inactive,
CCC(C)c1cc([N+](=O)[O-])cc([N+](=O)[O-])c1OC(=O)C=C(C)C (stereo not given),inactive,

# Reference: PubChem BioAssay (EPA / NIEHS)
